# PubChem BioAssay
# Active and inactive are the calls of the source.
# What was measured:
# [1] = binders of probe aFSTL3 on microarray, primary screen, stem cell growth factor project, biochemical, small-molecule microarray, fluorescence 635/667 (AID 1064); conditions: higher = more signal;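 also: measures binding of the biotinylated anti-FSTL3 antibody to printed compounds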
# [2] = binders from COS7 lysate, DM2A8 probe, primary screen, torsin A project, cell lysate, small-molecule microarray, fluorescence 635/667 (AID 1065); conditions: higher = more signal, COS7 lysate expressing mutant human TOR1A
# [3] = binders of probe aFGF2 on microarray, primary screen, stem cell growth factor project, biochemical, small-molecule microarray, fluorescence 635/667 (AID 1067); conditions: higher = more signal;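 also: measures binding of biotinylated aFGF2 protein to printed compounds on slides; z-score merges feature fluorescence and signal-to-noise across triplicate slides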
# [4] = binders of probe aFGF10 on microarray, primary screen, stem cell growth factor project, biochemical, small-molecule microarray, fluorescence 635/667 (AID 1071); conditions: higher = more signal;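 also: score merges 667 nm spot intensity and signal to noise from triplicate slides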
# [5] = molecular target: Neurogenic locus notch homolog protein 2 (Homo sapiens) (UniProt Q04721); assay: Notch2 binders on small-molecule microarrays, primary screen, biochemical, small-molecule microarray, 635 nm fluorescence, stem cell growth factors (AID 1073); conditions: Notch2 binding, higher = more signal
# [6] = molecular target: Pro-neuregulin-1, membrane-bound isoform (Homo sapiens) (UniProt Q02297); assay: NRG1 binders on small-molecule microarrays, primary screen, psychiatric disease protein project, biochemical, small-molecule microarray, fluorescence 635/667 (AID 1075); conditions: NRG1 binding, 635 nm fluorescence, higher = more signal;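 also: score combines 667 nm spot fluorescence with signal to noise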
# [7] = test system: Neuregulin-1 EGF-like domain; assay: binders of neuregulin-1 EGF-like domain, primary screen, biochemical, small-molecule microarray, 635 nm fluorescence (AID 1081); conditions: small-molecule microarray binding, higher = more signal;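 also: binding of the protein to compounds printed on small-molecule microarray slides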
# [8] = FRG1 promoter luciferase signal modulators, primary screen, FRG1 inhibition for FSHD, cell-based, C2C12 myotubes, firefly/Renilla luciferase, luminescence (AID 1084); conditions: higher = more signal, called active from +8 up or from −8 down
# [9] = binders of probe aFST on microarray, primary screen, stem cell growth factor project, biochemical, small-molecule microarray, fluorescence 635/667 (AID 1086); conditions: higher = more signal;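 also: score merges 667 nm fluorescence with signal-to-noise of each printed compound spot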
# [10] = binders of probe aHhip on microarray, primary screen, stem cell growth factor project, biochemical, small-molecule microarray, fluorescence 635/667 (AID 1087); conditions: higher = more signal;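 also: score merges spot fluorescence at 667nm with spot signal to noise ratio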
# Chain of Neurogenic locus notch homolog protein 2 (Homo sapiens) (Q04721 whole entry, looked up, canonical isoform): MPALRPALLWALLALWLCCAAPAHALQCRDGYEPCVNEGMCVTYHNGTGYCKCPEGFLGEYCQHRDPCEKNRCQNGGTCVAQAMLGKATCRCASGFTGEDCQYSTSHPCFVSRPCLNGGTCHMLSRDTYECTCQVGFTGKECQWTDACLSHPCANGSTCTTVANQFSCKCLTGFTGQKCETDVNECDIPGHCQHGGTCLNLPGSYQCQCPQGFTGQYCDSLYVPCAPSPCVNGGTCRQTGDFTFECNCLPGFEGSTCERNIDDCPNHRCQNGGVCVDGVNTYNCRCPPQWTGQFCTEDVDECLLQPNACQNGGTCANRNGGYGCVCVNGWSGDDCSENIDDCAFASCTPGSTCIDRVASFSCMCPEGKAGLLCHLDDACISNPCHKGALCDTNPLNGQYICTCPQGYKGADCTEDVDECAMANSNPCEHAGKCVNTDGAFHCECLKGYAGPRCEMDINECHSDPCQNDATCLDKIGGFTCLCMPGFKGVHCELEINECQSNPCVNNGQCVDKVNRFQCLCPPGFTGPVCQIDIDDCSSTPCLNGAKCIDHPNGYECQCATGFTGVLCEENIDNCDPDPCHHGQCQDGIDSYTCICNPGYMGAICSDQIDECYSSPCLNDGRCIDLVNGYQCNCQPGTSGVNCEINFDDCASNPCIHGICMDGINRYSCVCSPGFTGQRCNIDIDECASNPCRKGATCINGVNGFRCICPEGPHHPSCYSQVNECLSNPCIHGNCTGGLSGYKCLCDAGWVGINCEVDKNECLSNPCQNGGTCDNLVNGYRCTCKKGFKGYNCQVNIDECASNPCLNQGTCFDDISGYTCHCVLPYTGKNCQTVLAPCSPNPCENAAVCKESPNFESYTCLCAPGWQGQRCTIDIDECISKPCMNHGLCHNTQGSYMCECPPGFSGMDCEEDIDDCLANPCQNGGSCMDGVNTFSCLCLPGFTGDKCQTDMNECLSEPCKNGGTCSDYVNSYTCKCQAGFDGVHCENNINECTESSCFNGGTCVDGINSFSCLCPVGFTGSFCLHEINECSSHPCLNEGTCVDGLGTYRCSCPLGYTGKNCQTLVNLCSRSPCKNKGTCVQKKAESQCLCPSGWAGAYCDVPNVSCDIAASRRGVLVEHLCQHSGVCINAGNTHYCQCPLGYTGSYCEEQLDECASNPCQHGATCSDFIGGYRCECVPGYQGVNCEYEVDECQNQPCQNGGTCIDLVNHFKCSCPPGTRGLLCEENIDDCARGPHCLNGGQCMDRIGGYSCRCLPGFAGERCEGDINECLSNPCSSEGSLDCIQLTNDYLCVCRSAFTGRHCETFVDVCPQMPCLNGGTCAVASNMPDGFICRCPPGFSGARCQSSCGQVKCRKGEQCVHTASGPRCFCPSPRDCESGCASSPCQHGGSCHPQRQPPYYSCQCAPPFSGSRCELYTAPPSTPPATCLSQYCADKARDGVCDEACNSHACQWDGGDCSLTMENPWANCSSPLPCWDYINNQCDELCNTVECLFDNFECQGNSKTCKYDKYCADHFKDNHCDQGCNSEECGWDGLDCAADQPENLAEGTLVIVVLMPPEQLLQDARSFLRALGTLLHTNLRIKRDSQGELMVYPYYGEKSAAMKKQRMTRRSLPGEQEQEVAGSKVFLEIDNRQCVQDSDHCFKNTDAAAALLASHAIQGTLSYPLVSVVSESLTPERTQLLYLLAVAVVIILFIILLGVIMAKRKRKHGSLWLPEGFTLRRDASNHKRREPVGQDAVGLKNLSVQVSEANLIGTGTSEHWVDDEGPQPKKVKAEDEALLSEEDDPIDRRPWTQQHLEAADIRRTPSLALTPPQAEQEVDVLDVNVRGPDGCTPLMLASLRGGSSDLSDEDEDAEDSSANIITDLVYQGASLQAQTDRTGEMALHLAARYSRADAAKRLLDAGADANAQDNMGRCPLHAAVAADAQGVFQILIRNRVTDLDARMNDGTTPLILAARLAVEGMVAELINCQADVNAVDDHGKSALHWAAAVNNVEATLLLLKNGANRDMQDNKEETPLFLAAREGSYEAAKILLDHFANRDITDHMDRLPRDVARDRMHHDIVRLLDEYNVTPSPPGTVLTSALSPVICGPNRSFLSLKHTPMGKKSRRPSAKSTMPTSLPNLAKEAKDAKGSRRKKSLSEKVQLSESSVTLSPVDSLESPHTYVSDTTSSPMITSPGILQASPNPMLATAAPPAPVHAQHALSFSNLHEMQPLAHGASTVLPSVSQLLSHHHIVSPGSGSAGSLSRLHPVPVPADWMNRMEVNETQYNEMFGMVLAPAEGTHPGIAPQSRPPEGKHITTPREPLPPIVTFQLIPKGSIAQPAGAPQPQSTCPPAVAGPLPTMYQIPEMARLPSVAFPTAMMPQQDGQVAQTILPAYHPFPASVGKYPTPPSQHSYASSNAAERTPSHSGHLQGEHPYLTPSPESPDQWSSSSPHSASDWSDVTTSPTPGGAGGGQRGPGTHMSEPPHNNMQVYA
# Chain of Pro-neuregulin-1, membrane-bound isoform (Homo sapiens) (Q02297 whole entry, looked up, the tested form may be a part, canonical isoform): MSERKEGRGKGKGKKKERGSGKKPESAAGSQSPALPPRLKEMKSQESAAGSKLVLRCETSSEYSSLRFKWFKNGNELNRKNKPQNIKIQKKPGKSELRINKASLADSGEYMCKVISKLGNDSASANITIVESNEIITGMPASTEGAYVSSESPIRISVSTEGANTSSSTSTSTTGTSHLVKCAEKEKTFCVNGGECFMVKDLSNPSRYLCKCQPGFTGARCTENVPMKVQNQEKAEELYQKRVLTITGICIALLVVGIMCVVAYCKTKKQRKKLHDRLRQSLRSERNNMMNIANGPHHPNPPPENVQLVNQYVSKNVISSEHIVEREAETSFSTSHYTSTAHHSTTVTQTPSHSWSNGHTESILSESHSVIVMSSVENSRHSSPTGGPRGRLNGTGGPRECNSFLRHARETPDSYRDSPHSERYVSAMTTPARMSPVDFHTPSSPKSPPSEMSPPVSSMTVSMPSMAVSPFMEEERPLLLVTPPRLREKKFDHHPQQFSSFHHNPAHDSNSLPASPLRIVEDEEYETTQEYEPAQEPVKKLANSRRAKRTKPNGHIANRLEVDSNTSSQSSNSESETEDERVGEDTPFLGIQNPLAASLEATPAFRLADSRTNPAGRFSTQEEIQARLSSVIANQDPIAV
Structure (SMILES),composite z-score [1],composite z-score [2],composite z-score [3],composite z-score [4],composite z-score [5],composite z-score [6],composite z-score [7],z-score [8],composite z-score [9],composite z-score [10]
C=C(CCCC)C(=O)CC[C@H](OC(=O)c1ccccc1-c1ccccc1C(=O)O)c1cccc(OCCO)c1,0.0622,0.375,-0.133,-0.416,-1.37,1.29,0.652,-0.0278 (inactive),-0.284,-0.0994
C[C@@]1([C@@H](NS(=O)(=O)c2cccc3cccnc23)c2ccc(-c3ccccc3)cc2)C[C@H]1C1CCCCC1,0.299,0.0816,0.163,-0.0733,0.983,0.609,0.809,-0.365 (inactive),-0.244,0.0446
C=C(COC)/C(=C/C[C@@H](OC(=O)c1ccncc1)c1ccccc1OCCO)c1cnc2ccccc2c1,-0.421,0.749,-0.085,0.922,1.58,0.495,1.17,-0.828 (inactive),0.525,-0.159
COc1c(C)cc(-c2nc(-c3ccccc3)c3c(c2C)CO[Si]3(C(C)C)C(C)C)cc1C,-0.24,0.428,-0.134,0.146,0.442,-0.0636,-0.104,0.232 (inactive),0.0724,-0.0994
COCCOC(=O)N1C(=O)[C@@]2(c3cc(C#CC4=CCCCC4)ccc31)[C@H](c1ccc(O)cc1)N1[C@H](c3ccccc3)[C@H](c3ccccc3)OC(=O)[C@H]1[C@@H]2C(=O)N1CCc2cc(OC)c(OC)cc2C1,-0.253,-0.252,-0.0824,0.142,0.454,0.554,1.11,0.237 (inactive),0.0477,-0.0296
CCN1C(=O)C2CC(=O)C3C(CN(S(=O)(=O)c4ccc(C)cc4)C3c3ccc(C)cc3)C2C1=O (stereo not given),0.584,0.122,0.0174,0.183,0.308,1.61,1.18,-0.812 (inactive),0.292,0.0053
COC(=O)[C@@]1(Cc2ccc(F)cc2)[C@H]2c3cc(C(=O)N4CCCC4)n(C[C@H](O)CO)c3C[C@H]2CN1C(=O)c1ccccc1,0.468,0.501,0.474,0.697,1.17,2.15,1.16,3.49 (inactive),1.42,1.35
COCCCNC(=O)[C@@]1(Cc2ccccc2I)c2ccccc2C(=O)N(Cc2ccccc2OC)[C@H]1c1ccc(CO)cc1,0.841,0.32,0.096,0.655,-1.09,1.3,1.3,-2.86 (inactive),-0.523,-0.195
COC(=O)[C@@]1(Cc2ccc(F)cc2)[C@H]2c3cc(C(=O)N(C)C)n(Cc4ccc(C(F)(F)F)nc4)c3C[C@H]2CN1C(=O)c1ccccc1,1.5,0.474,0.0642,0.69,1.74,2.03,1.18,-0.909 (inactive),1.97,0.264
[N-]=[N+]=NCc1ccccc1[C@H]1OC(c2ccc(OCCCO)cc2)=N[C@@]1(Cc1ccccc1N=[N+]=[N-])C(=O)O,0.377,1.08,0.0997,0.503,1.37,1.21,1.24,4.15 (inactive),0.632,0.0623
COc1ccc([Si](C)(C)[C@H]2[C@H](CC(=O)N(CCO)Cc3ccccc3)O[C@@]3(C(=O)N(c4ccccc4)c4ccccc43)[C@@H]2C)cc1,-0.249,-0.182,-0.0261,0.638,0.199,0.951,0.46,-1.91 (inactive),0.294,-0.0581
O=C(CS)NCCCCCCNC(=O)[C@H]1C[C@H]2C(=O)NCC(=O)N2[C@H]1c1cccc(OCCO)c1,-0.0511,0.0436,-0.0488,0.22,0.166,1.36,1.36,0.525 (inactive),0.0909,0.0024
C=C1C(=O)C=C2CN(C(=O)c3ccccc3)[C@@](Cc3ccc(F)cc3)(C(=O)OC)[C@@H]12,0.891,-0.595,0.25,1.12,1.71,1.89,1.09,4.89 (inactive),1.87,-0.129
COC(=O)Cn1c(C(=O)N(C)C)cc2c1C[C@H]1CN(C(=O)c3ccccc3)[C@@](Cc3ccccc3)(C(=O)OC)[C@@H]21,-0.215,-0.365,-0.0493,0.0707,1.47,1.5,0.641,1.5 (inactive),0.0747,0.12
